The list is not random: actives were taken first. Their share in the collection is about 6.6%.
CSC inhib – cancer stem cell viability inhibitors, primary screen, luminescence. cancer stem cell-like cells viability. inhibition, % at 7.5 µM. actives 1.1% (n = 300,000). AID 2717, 2010; in the data active means inhibition above about 75%; tested in HMLE shEcad cells
Mdm2-MdmX inh – inhibitors of human Mdm2-MdmX association, primary screen, cell-based, luminescence, split luciferase, SaOS-2, uHTS. Protein Mdm4 (Homo sapiens) + E3 ubiquitin-protein ligase Mdm2 (Homo sapiens), …. SaOS-2 split-luciferase Mdm2/MdmX complementation. inhibition, % at 8 µM. actives 3% (n = 330,000). AID 485346, 2010;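 active means inhibition of at least 50% at 8 µM in the primary screen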
NR3A LBD binder – binders of NR3A ligand-binding domain, primary screen, biophysical, differential scanning fluorimetry, uHTS; Glutamate receptor ionotropic, NMDA 3A (GRIN3A) ligand-binding domain; NR3A LBD differential scanning fluorimetry, Tm shift; 0% = protein alone, 100% = glycine-bound protein; Tm shift relative to glycine control, % at 25 µM; actives 2.5% (n = 340,000);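 active means melting temperature shift of at least 10% of the positive control shift, at one fixed dose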
Beta cell apopt – inhibitors of cytokine-induced beta cell apoptosis, primary screen, luminescence; INS-1E cytokine-induced death, ATP luminescence, 48 h; percent of positive-control rescue, neutral wells zero; protection from apoptosis, % (test concentration not listed); actives 0.8% (n = 300,000); AID 435005, 2010;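 active means Every replicate reaches about 75%, or at least half do and their mean reaches it too, limit read from the data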;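 further: higher means more ATP so stronger rescue from cytokine killing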
Gli-Sufu antag – Gli-Sufu pathway antagonists, primary screen, luciferase luminescence, Sufu-KO-LIGHT cells, uHTS | Sufu-KO-LIGHT fibroblasts, Gli luciferase reporter luminescence | actives 0.74% (n = 340,000) | inhibition, % at 5 µM;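 active means inhibition above about 55%, limit read from the data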
MPTP block – mitochondrial permeability transition pore inhibitors, primary screen, biochemical, isolated mouse mitochondria, absorbance. Ca2+ swelling absorbance, 30 min. inhibition, % at 10 µM. actives 1.4% (n = 360,000);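 active means inhibition of 50% or more, scaled per plate between neutral and stimulator controls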
Gli antag conf – Gli-SUFU pathway antagonists, confirmation, single concentration, luciferase luminescence, Sufu-KO-LIGHT cells; actives 40% (n = 2,500); Gli luciferase reporter; shares compounds with Gli-Sufu antag; AID 602428, 2012; inhibition, % at 5 µM;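 active means mean inhibition at 5 µM reaching about 45%, limit read from the data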
SufuKO cytotox – cytotoxicity in Sufu-KO-LIGHT cells, confirmation, cytotoxicity control for Gli-SUFU antagonist project, cell-based, ATP luminescence, single concentration; shares compounds with Gli-Sufu antag; cytotoxicity, % at 5 µM; actives 32% (n = 2,500);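 active means mean cytotoxicity at 5 µM above about 25%, limit read from the data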;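 further: cells exposed to compound overnight for roughly 16 to 18 hours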
Wnt3a cs – Wnt3a reporter signal inhibition, confirmation, counter-screen for Gli-SUFU antagonist project, Wnt-LIGHT cells, luminescence, single concentration | Wnt3a-driven luciferase reporter | actives 20% (n = 2,500) | shares compounds with Gli-Sufu antag | inhibition, % at 6.25 µM;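 active means mean inhibition above about 25%, limit read from the data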
Large screens that a line does not name were inactive (follow-up assays come after a bar, where shown).

COCCNC(=S)NCc1ccc2[nH]c3c(c2c1)CCCC3	Gli-Sufu antag 92 (no result: Beta cell apopt) | Gli antag conf inactive | SufuKO cytotox 26 | Wnt3a cs inactive
CCOC(=O)N1CCN(C(=O)c2cc(-c3ccc(OCC)cc3)nc3ccccc23)CC1	none (no result: CSC inhib)
COC(=O)c1sccc1NC(=S)Nc1ccc(OC)cc1	none
O=C(/C=C/NNC(=O)c1ccccc1)c1ccc([N+](=O)[O-])cc1	Beta cell apopt 95, Gli-Sufu antag 73 | Gli antag conf inactive | SufuKO cytotox 28 | Wnt3a cs inactive
COc1cc(NC(=O)CSc2nnnn2Cc2ccccc2)cc(OC)c1	none (no result: CSC inhib)
BrC(=C\c1ccccc1)/C=N/Nc1nc2ccccc2[nH]1	none | Gli antag conf inactive | SufuKO cytotox inactive | Wnt3a cs inactive
CCOC1=C2CN(S(=O)(=O)c3ccccc3)[C@H](c3ccccc3)C[C@H]2n2c(=O)n(-c3ccccc3)c(=O)n2C1	none (no result: CSC inhib, Mdm2-MdmX inh, NR3A LBD binder, Beta cell apopt, Gli-Sufu antag)
Cc1ccc(NCC(=O)Nc2cccc(S(=O)(=O)N(C)C)c2)cc1S(=O)(=O)N1CCCCCC1	none | Gli antag conf inactive | SufuKO cytotox inactive | Wnt3a cs inactive
O=C(Cc1cccs1)Nc1nnc(COc2ccccc2)s1	Gli-Sufu antag 99 | Gli antag conf inactive | SufuKO cytotox inactive | Wnt3a cs inactive
O=C(CSc1nnc(C2CC2)n1C1CC1)Nc1cccc(Br)c1	none (no result: CSC inhib)
c1ccc(-c2cn(-c3ccccc3)c3[n+]2CCCS3)cc1	Gli-Sufu antag 68 | Gli antag conf 69 | SufuKO cytotox 33 | Wnt3a cs 33
Cc1cc(N2CCN(S(=O)(=O)c3ccc(Br)cc3)CC2)n2ncnc2n1	none
CC(C)(C)n1nnnc1C(c1ccc2ncccc2c1)N1CCC(O)CC1 (stereo not drawn)	Gli-Sufu antag 63 | Gli antag conf inactive | SufuKO cytotox inactive | Wnt3a cs inactive
NC(=S)N/N=C/c1cccc(O)c1O	Gli-Sufu antag 82 | Gli antag conf inactive | SufuKO cytotox inactive | Wnt3a cs inactive
O=c1c2ccccc2nc2sc(Nc3ccc(F)cc3)nn12	none
COc1ccc(CC(=O)N(Cc2ccccc2)c2cccc(C)c2)cc1OC	none
CCn1ncc(Br)c1C(=O)Nc1ccc(-c2ccno2)cc1	none (no result: CSC inhib, Beta cell apopt)
O=C(COc1ccc([N+](=O)[O-])cc1)Nc1ccc(S(=O)(=O)N2CCOCC2)cc1	none
COc1ccc(NC(=O)c2oc3ccccc3c2NC(=O)c2ccco2)c(OC)c1	none | Gli antag conf inactive | SufuKO cytotox 43 | Wnt3a cs inactive
C=CCn1c(CCC(O)COCCC)n[nH]c1=S (stereo not drawn)	none | Gli antag conf inactive | SufuKO cytotox inactive | Wnt3a cs inactive
N#Cc1ccccc1CN1C(=O)NC2(CCCCCC2)C1=O	none
Cc1nnc(C)c2c(C)n(-c3ccccc3)c(C)c12	Gli-Sufu antag 59.0 (no result: CSC inhib, Beta cell apopt) | Gli antag conf inactive | SufuKO cytotox inactive | Wnt3a cs inactive
C(=NN1CCCCCC1)c1ccc2ccccc2n1	Gli-Sufu antag 68 (no result: CSC inhib, Mdm2-MdmX inh, Beta cell apopt) | Gli antag conf 89 | SufuKO cytotox 73 | Wnt3a cs 106
O=C(Nc1cccc([N+](=O)[O-])c1)Nc1cnccn1	none
N#Cc1cccnc1N1CCN(C(=O)c2ccc3c(c2)S(=O)(=O)c2ccccc2C3=O)CC1	none | Gli antag conf inactive | SufuKO cytotox inactive | Wnt3a cs inactive
CN(C)c1ccc(NC(=O)CN2CCC(N3CCCCC3)CC2)cc1	none | Gli antag conf inactive | SufuKO cytotox inactive | Wnt3a cs inactive
CC(C)(C)c1[nH]nc2c1C(c1ccco1)C(C#N)=C(N)O2 (stereo not drawn)	none | Gli antag conf inactive | SufuKO cytotox inactive | Wnt3a cs inactive
CCc1cc(=O)oc2cc(C)cc(OCC(=O)N[C@@H](CSCc3ccccc3)C(=O)O)c12	Gli-Sufu antag 57 (no result: Beta cell apopt) | Gli antag conf inactive | SufuKO cytotox inactive | Wnt3a cs inactive
CCOc1ccc(NS(=O)(=O)c2ccc(C(=O)N3CCCCC3)cc2)cc1	Gli-Sufu antag 55.4 | Gli antag conf inactive | SufuKO cytotox 28.7 | Wnt3a cs inactive
COc1ccc(CCNc2ccc(S(N)(=O)=O)cn2)cc1	none | Gli antag conf inactive | SufuKO cytotox inactive | Wnt3a cs inactive
COc1ccc(C)cc1-n1nnnc1SCn1nnc2ccccc2c1=O	Gli-Sufu antag 58 | Gli antag conf 64 | SufuKO cytotox 31 | Wnt3a cs 32
Cc1ccc(OCc2csc(N)n2)cc1	none
CCC1=C(CC2NCCc3ccccc32)CC2c3cc(OC)c(OC)cc3CCN2C1 (stereo not drawn)	none (no result: CSC inhib, Mdm2-MdmX inh, Beta cell apopt) | Gli antag conf 60 | SufuKO cytotox inactive | Wnt3a cs 85
CCSc1nc(N)c(C#N)c(-c2ccco2)c1C#N	Gli-Sufu antag 89 | Gli antag conf inactive | SufuKO cytotox inactive | Wnt3a cs inactive
COc1cccc2nc3c(C(=O)NCCN(C)C)cccc3cc12	Gli-Sufu antag 70 (no result: CSC inhib, Mdm2-MdmX inh, Beta cell apopt) | Gli antag conf 62 | SufuKO cytotox inactive | Wnt3a cs inactive
CC1CCN(C(=O)CSc2nnc3ccc(-c4cccnc4)nn23)CC1	none
COc1cc(OC)cc(-c2nnc(Nc3nc4c(F)cccc4s3)o2)c1	none
COc1cc(OC)cc(C(=O)N2CC(=O)Nc3ccccc32)c1	none | Gli antag conf inactive | SufuKO cytotox 48 | Wnt3a cs inactive
Cc1nn(-c2ccccc2)c(Cl)c1/C=N/Nc1nncc(=O)[nH]1	none
O=C(Cn1cnc2c(NCc3ccccc3)ncnc21)N1CCN(c2ccccn2)CC1	none (no result: CSC inhib, Beta cell apopt)

Source: PubChem BioAssay (several laboratories)
